PubChem BioAssay AID1159580 (chemical genetic matrix, 2015)
Among all 5,500 compounds or so, about 2,000 (36%) were called active. Inconclusive results (about 18%) are left out. The list shows a part of the results. A number with no mark means an inactive call. Cut-off read from the data, not from the text of the source: active = normalized growth mostly below about 0.91 (no sharp cut-off); inconclusive = no clear call, values can overlap the other calls; inactive = mostly above about 0.92.

Assay: chemical genetic growth profiling, strain panel (AID 1159580);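 note: tested at 20 µM; growth read once vehicle control cultures reached saturation at 30 °C; 1 = growth at the plate median or of vehicle wells; lower values mean less growth of the strain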
Details: growth OD
[1] = S. cerevisiae deletion strains, locus YAL013W, strain DEP1, hits give low values
[2] = S. cerevisiae deletion strains, locus YBR229C, strain ROT2, hits give low values
[3] = S. cerevisiae deletion strains, locus YDL101C, strain DUN1, hits give low values
[4] = S. cerevisiae deletion strains, locus YDR150W, strain NUM1, hits give low values
[5] = S. cerevisiae deletion strains, locus YEL061C, strain CIN8, hits give low values
[6] = S. cerevisiae deletion strains, locus YGR078C, strain PAC10, hits give low values
[7] = S. cerevisiae deletion strains, locus YHR030C, strain SLT2, hits give low values
[8] = S. cerevisiae deletion strains, locus YHR087W, strain rtc3, hits give low values
[9] = S. cerevisiae deletion strains, locus YJL187C, strain SWE1, hits give low values
[10] = S. cerevisiae deletion strains, locus YJR043C, strain POL32, hits give low values
[11] = S. cerevisiae deletion strains, locus YJR075W, strain HOC1, hits give low values
[12] = S. cerevisiae deletion strains, locus YKL190W, strain CNB1, hits give low values
[13] = S. cerevisiae deletion strains, locus YLR039C, strain RIC1, hits give low values
[14] = S. cerevisiae deletion strains, locus YLR058C, strain SHM2 (second series), hits give low values
[15] = S. cerevisiae deletion strains, locus YLR085C, strain ARP6, hits give low values
[16] = S. cerevisiae deletion strains, locus YLR262C, strain YPT6, hits give low values
[17] = S. cerevisiae deletion strains, locus YML094W, strain GIM5, hits give low values
[18] = S. cerevisiae deletion strains, locus YMR219W, strain ESC1, hits give low values
[19] = S. cerevisiae deletion strains, locus YMR263W, strain SAP30, hits give low values
[20] = S. cerevisiae deletion strains, locus YNL298W, strain CLA4 (second series), hits give low values
[21] = S. cerevisiae deletion strains, locus YNL322C, strain KRE1, hits give low values
[22] = S. cerevisiae deletion strains, locus YNR030W, strain Alg12, hits give low values
[23] = S. cerevisiae deletion strains, locus YPL055C, strain LGE1, hits give low values
[24] = S. cerevisiae deletion strains, locus YPL241C, strain CIN2, hits give low values
[25] = S. cerevisiae deletion strains, locus YPR135W, strain CTF4, hits give low values
[26] = S. cerevisiae strains, strain wild type, hits give low values
[27] = S. cerevisiae deletion strains, locus YCL061C, strain MRC1, hits give low values
[28] = S. cerevisiae deletion strains, locus YMR307W, strain GAS1, hits give low values
[29] = S. cerevisiae deletion strains, locus YNL153C, strain GIM3, hits give low values
[30] = S. cerevisiae deletion strains, locus YOL006C, strain TOP1, hits give low values

**Q.** With `COC(=O)c1csc2c(C(F)(F)F)cc(N3CCN(S(=O)(=O)c4ccc(C)cc4)CC3)nc12` as the compound, how does the normalized growth [1] read?
**A.** The normalized growth was 1.01.

**Q.** What about the normalized growth [2] of the same compound?
**A.** Its normalized growth is 1.

**Q.** And the normalized growth [3]?
**A.** Its normalized growth is 1.

**Q.** And the normalized growth [4]?
**A.** Its normalized growth is 1.05.

**Q.** And the normalized growth [5]?
**A.** Its normalized growth is 1.01.

**Q.** What about the normalized growth [6] of the same compound?
**A.** The normalized growth was 1.02.

**Q.** What about the normalized growth [7] of the same compound?
**A.** The normalized growth was 1.16.

**Q.** And the normalized growth [8]?
**A.** Its normalized growth is 1.

**Q.** What about the normalized growth [9] of the same compound?
**A.** Its normalized growth is 1.

**Q.** And the normalized growth [10]?
**A.** The normalized growth was 1.04.

**Q.** What about the normalized growth [11] of the same compound?
**A.** Its normalized growth is 0.999.

**Q.** And the normalized growth [12]?
**A.** Its normalized growth is 1.01.

**Q.** And the normalized growth [13]?
**A.** The normalized growth was 1.01.

**Q.** What about the normalized growth [14] of the same compound?
**A.** Its normalized growth is 1.01.

**Q.** And the normalized growth [15]?
**A.** Its normalized growth is 1.

**Q.** And the normalized growth [16]?
**A.** The normalized growth was 1.13.

**Q.** What about the normalized growth [17] of the same compound?
**A.** Its normalized growth is 0.998.

**Q.** And the normalized growth [18]?
**A.** Its normalized growth is 0.995.

**Q.** What about the normalized growth [19] of the same compound?
**A.** The normalized growth was 1.03.

**Q.** What about the normalized growth (S. cerevisiae deletion strains, locus YNL128W, strain TEP1, hits give low values) of the same compound?
**A.** The normalized growth was 1.

**Q.** And the normalized growth [20]?
**A.** Its normalized growth is 1.02.

**Q.** And the normalized growth [21]?
**A.** The normalized growth was 1.

**Q.** And the normalized growth [22]?
**A.** Its normalized growth is 1.03.

**Q.** What about the normalized growth [23] of the same compound?
**A.** The normalized growth was 0.993.

**Q.** What about the normalized growth [24] of the same compound?
**A.** Its normalized growth is 0.986.

**Q.** What about the normalized growth [25] of the same compound?
**A.** The normalized growth was 1.11.

**Q.** What about the normalized growth [26] of the same compound?
**A.** Its normalized growth is 1.01.

**Q.** For `COc1ccccc1N1CCN(S(=O)(=O)c2ccc(C(F)(F)F)cc2)CC1`, which normalized growth [1] is on record?
**A.** The normalized growth was 1.

**Q.** And the normalized growth [2]?
**A.** The normalized growth was 0.99.

**Q.** And the normalized growth [27]?
**A.** Its normalized growth is 0.985.

**Q.** And the normalized growth [3]?
**A.** The normalized growth was 1.01.

**Q.** What about the normalized growth [4] of the same compound?
**A.** Its normalized growth is 0.989.

**Q.** What about the normalized growth [5] of the same compound?
**A.** Its normalized growth is 1.02.

**Q.** And the normalized growth [6]?
**A.** Its normalized growth is 1.

**Q.** What about the normalized growth [7] of the same compound?
**A.** The normalized growth was 1.09.

**Q.** What about the normalized growth [8] of the same compound?
**A.** Its normalized growth is 1.03.

**Q.** What about the normalized growth [9] of the same compound?
**A.** Its normalized growth is 0.985.

**Q.** And the normalized growth [10]?
**A.** Its normalized growth is 0.998.

**Q.** And the normalized growth [11]?
**A.** The normalized growth was 0.99.

**Q.** And the normalized growth [12]?
**A.** The normalized growth was 0.965.

**Q.** What about the normalized growth [13] of the same compound?
**A.** Its normalized growth is 0.952.

**Q.** What about the normalized growth [14] of the same compound?
**A.** The normalized growth was 0.987.

**Q.** And the normalized growth [15]?
**A.** The normalized growth was 0.927.

**Q.** What about the normalized growth [16] of the same compound?
**A.** Its normalized growth is 0.962.

**Q.** And the normalized growth [17]?
**A.** Its normalized growth is 0.995.

**Q.** What about the normalized growth [18] of the same compound?
**A.** The normalized growth was 0.989.

**Q.** And the normalized growth [19]?
**A.** The normalized growth was 0.977.

**Q.** And the normalized growth [28]?
**A.** Its normalized growth is 1.04.

**Q.** And the normalized growth [29]?
**A.** The normalized growth was 1.

**Q.** What about the normalized growth [20] of the same compound?
**A.** The normalized growth was 1.01.

**Q.** What about the normalized growth [21] of the same compound?
**A.** The normalized growth was 0.99.

**Q.** What about the normalized growth [22] of the same compound?
**A.** The normalized growth was 1.

**Q.** What about the normalized growth [30] of the same compound?
**A.** Its normalized growth is 1.03.

**Q.** And the normalized growth [23]?
**A.** The normalized growth was 0.988.

**Q.** And the normalized growth [24]?
**A.** Its normalized growth is 0.888.

**Q.** What about the normalized growth [25] of the same compound?
**A.** Its normalized growth is 0.983.

**Q.** And the normalized growth [26]?
**A.** The normalized growth was 0.976.

**Q.** With `Cc1oc(-c2ccccc2)cc1C(=O)N1CCN(c2ccc(C(F)(F)F)cn2)CC1` as the compound, how does the normalized growth [1] read?
**A.** The normalized growth was 0.86 (active).

**Q.** And the normalized growth [2]?
**A.** The normalized growth was 0.961.

**Q.** What about the normalized growth [27] of the same compound?
**A.** The normalized growth was 0.984.

**Q.** And the normalized growth [3]?
**A.** The normalized growth was 1.

**Q.** What about the normalized growth [4] of the same compound?
**A.** Its normalized growth is 0.858.

**Q.** What about the normalized growth [5] of the same compound?
**A.** Its normalized growth is 0.947.

**Q.** What about the normalized growth [6] of the same compound?
**A.** The normalized growth was 0.963.

**Q.** And the normalized growth [7]?
**A.** The normalized growth was 0.433 (active).

**Q.** What about the normalized growth [8] of the same compound?
**A.** Its normalized growth is 0.935.

**Q.** And the normalized growth [9]?
**A.** Its normalized growth is 0.988.

**Q.** What about the normalized growth [10] of the same compound?
**A.** Its normalized growth is 0.98.

**Q.** What about the normalized growth [11] of the same compound?
**A.** The normalized growth was 0.964.

**Q.** And the normalized growth [13]?
**A.** The normalized growth was 0.876.

**Q.** What about the normalized growth [14] of the same compound?
**A.** The normalized growth was 0.977.

**Q.** And the normalized growth [15]?
**A.** Its normalized growth is 0.663 (active).

**Q.** And the normalized growth [16]?
**A.** The normalized growth was 0.941.

**Q.** What about the normalized growth [17] of the same compound?
**A.** Its normalized growth is 0.875.

**Q.** What about the normalized growth [18] of the same compound?
**A.** The normalized growth was 0.975.

**Q.** And the normalized growth [19]?
**A.** The normalized growth was 0.919.

**Q.** What about the normalized growth [28] of the same compound?
**A.** Its normalized growth is 0.762.

**Q.** And the normalized growth [29]?
**A.** Its normalized growth is 0.978.

**Q.** And the normalized growth [20]?
**A.** The normalized growth was 0.826 (active).

**Q.** What about the normalized growth [21] of the same compound?
**A.** Its normalized growth is 0.984.

**Q.** What about the normalized growth [22] of the same compound?
**A.** The normalized growth was 0.823 (active).

**Q.** And the normalized growth [30]?
**A.** Its normalized growth is 0.795.

**Q.** What about the normalized growth [23] of the same compound?
**A.** The normalized growth was 0.709 (active).

**Q.** What about the normalized growth [25] of the same compound?
**A.** Its normalized growth is 0.497 (active).

**Q.** What about the normalized growth [26] of the same compound?
**A.** The normalized growth was 0.957.
